# Where “and” joins values, the source holds several entries; their conditions need not be identical. Equal values may be shown once. Screen size: about 5,500 compounds; about 2,000 (36%) were called active. About 18% were inconclusive and are not listed. The list shows a part of the results. Unmarked numbers belong to inactive results. No stated cut-off is given here; in the data, active means normalized growth mostly below about 0.91 (no sharp cut-off); inconclusive means no clear call, values can overlap the other calls; inactive means mostly above about 0.92.
# Experiment: chemical genetic growth profiling, strain panel (AID 1159580);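 further: tested at 20 µM; growth read once vehicle control cultures reached saturation at 30 °C; 1 = growth at the plate median or of vehicle wells; lower values mean less growth of the strain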
# Conditions: S. cerevisiae deletion strains, growth OD
compound,measurement,setting,value
C[C@@H]1CC[C@H]2[C@@H](C)C(=O)O[C@@H]3O[C@@]4(C)CC[C@@H]1[C@]32OO4,normalized growth,"locus YAL013W, strain DEP1, hits give low values",0.924
same,normalized growth,"locus YAL021C, strain ccr4, hits give low values",0.741 (active)
same,normalized growth,"locus YAL026C, strain drs2, hits give low values",0.824 (active)
same,normalized growth,"locus YAL030W, strain snc1, hits give low values",0.89 (active)
same,normalized growth,"locus YBL061C, strain skt5, hits give low values",0.903 (active)
same,normalized growth,"locus YBR009C, strain hhf1, hits give low values",0.788 (active)
same,normalized growth,"locus YBR021W, strain FUR4, hits give low values",0.948
same,normalized growth,"locus YBR023C, strain chs3, hits give low values",0.906 (active)
same,normalized growth,"locus YBR171W, strain sec66, hits give low values",0.889 (active)
same,normalized growth,"locus YBR229C, strain ROT2, hits give low values",0.942
same,normalized growth,"locus YBR231C, strain swc5, hits give low values",0.713 (active)
same,normalized growth,"locus YBR279W, strain paf1, hits give low values",0.864 (active)
same,normalized growth,"locus YCL011C, strain gbp2, hits give low values",0.869 (active)
same,normalized growth,"locus YCL016C, strain dcc1, hits give low values",0.837 (active)
same,normalized growth,"locus YCL029C, strain bik1, hits give low values",0.887 (active)
same,normalized growth,"locus YCL069W, strain vba3, hits give low values",0.924 (active)
same,normalized growth,"locus YCR088W, strain abp1, hits give low values",0.921 (active)
same,normalized growth,"locus YDL005C, strain med2, hits give low values",0.967
same,normalized growth,"locus YDL035C, strain GPR1, hits give low values",0.825 (active)
same,normalized growth,"locus YDL040C, strain nat1, hits give low values",0.949
same,normalized growth,"locus YDL074C, strain BRE1, hits give low values",0.83
same,normalized growth,"locus YDL101C, strain DUN1, hits give low values",0.913
same,normalized growth,"locus YDL134C, strain PPH21, hits give low values",0.818 (active)
same,normalized growth,"locus YDL185W, strain tfp1, hits give low values",0.875 (active)
same,normalized growth,"locus YDL192W, strain arf1, hits give low values",0.867 (active)
same,normalized growth,"locus YDR001C, strain nth1, hits give low values",0.932
same,normalized growth,"locus YDR069C, strain doa4, hits give low values",0.872 (active)
same,normalized growth,"locus YDR101C, strain arx1, hits give low values",0.887 (active)
same,normalized growth,"locus YDR137W, strain rgp1, hits give low values",0.388 (active)
same,normalized growth,"locus YDR150W, strain NUM1, hits give low values",0.899 (active)
same,normalized growth,"locus YDR159W, strain sac3, hits give low values",0.595 (active)
same,normalized growth,"locus YDR162C, strain NBP2, hits give low values",0.817 (active)
same,normalized growth,"locus YDR195W, strain ref2",0.956
same,normalized growth,"locus YDR297W, strain sur2, hits give low values",0.893 (active)
same,normalized growth,"locus YDR318W, strain mcm21, hits give low values",0.841 (active)
same,normalized growth,"locus YDR334W, strain swr1, hits give low values",0.917
same,normalized growth,"locus YDR335W, strain msn5, hits give low values",0.853 (active)
same,normalized growth,"locus YDR388W, hits give low values",0.868 (active)
same,normalized growth,"locus YDR392W, strain spt3, hits give low values",0.374 (active)
same,normalized growth,"locus YDR502C, strain sam2, hits give low values",0.815 (active)
same,normalized growth,"locus YEL003W, strain gim4, hits give low values",0.808 (active)
same,normalized growth,"locus YEL037C, strain rad23, hits give low values",0.915 (active)
same,normalized growth,"locus YEL061C, strain CIN8 (second series), hits give low values",0.889 (active)
same,normalized growth,"locus YEL061C, strain CIN8, hits give low values",0.891 (active)
same,normalized growth,"locus YER015W, strain faa2, hits give low values",0.761 (active)
same,normalized growth,"locus YER016W, strain bim1, hits give low values",0.904 (active)
same,normalized growth,"locus YER110C, hits give low values",0.932
same,normalized growth,"locus YER111C, strain swi4, hits give low values",0.93
same,normalized growth,"locus YER155C, strain BEM2 (second series), hits give low values",0.655 (active)
same,normalized growth,"locus YER155C, strain BEM2, hits give low values",0.922 (active)
same,normalized growth,"locus YER167W, strain BCK2, hits give low values",0.784 (active)
same,normalized growth,"locus YFR010W, strain ubp6, hits give low values",0.841 (active)
same,normalized growth,"locus YGL078C, strain dbp3, hits give low values",0.939
same,normalized growth,"locus YGL086W, strain mad1, hits give low values",0.827 (active)
same,normalized growth,"locus YGL167C, strain pmr1, hits give low values",0.973
same,normalized growth,"locus YGL173C, strain kem1, hits give low values",0.907
same,normalized growth,"locus YGL227W, strain vid30, hits give low values",0.95
same,normalized growth,"locus YGL240W, strain doc1, hits give low values",0.757 (active)
same,normalized growth,"locus YGL248W, strain PDE1, hits give low values",0.818 (active)
same,normalized growth,"locus YGL253W, strain hxk2, hits give low values",0.707 (active)
same,normalized growth,"locus YGR078C, strain PAC10, hits give low values",0.789 (active)
same,normalized growth,"locus YGR135W, strain pre9, hits give low values",0.858 (active)
same,normalized growth,"locus YGR252W, strain gcn5, hits give low values",0.854
same,normalized growth,"locus YHR013C, strain ard1, hits give low values",0.781 (active)
same,normalized growth,"locus YHR027C, strain rpn1, hits give low values",0.781 (active)
same,normalized growth,"locus YHR030C, strain SLT2, hits give low values",0.837 (active) and 0.62 (active)
same,normalized growth,"locus YHR079C, strain IRE1 (second series), hits give low values",0.89 (active)
same,normalized growth,"locus YHR079C, strain IRE1, hits give low values",0.654 (active)
same,normalized growth,"locus YHR094C, strain hxt1, hits give low values",0.94
same,normalized growth,"locus YHR129C, strain ARP1, hits give low values",0.89 (active)
same,normalized growth,"locus YHR142W, strain chs7, hits give low values",0.856 (active)
same,normalized growth,"locus YHR200W, strain rpn10, hits give low values",0.851 (active)
same,normalized growth,"locus YIL066C, strain RNR3, hits give low values",0.805 (active)
same,normalized growth,"locus YIL073C, strain SPO22, hits give low values",0.741
same,normalized growth,"locus YIL125W, strain kgd1, hits give low values",0.893 (active)
same,normalized growth,"locus YIR030C, strain dcg1, hits give low values",0.918 (active)
same,normalized growth,"locus YJL092W, strain hpr5, hits give low values",0.859 (active)
same,normalized growth,"locus YJL095W, strain BCK1 (second series), hits give low values",0.798 (active)
same,normalized growth,"locus YJL095W, strain BCK1, hits give low values",0.625 (active) and 0.71 (active)
same,normalized growth,"locus YJL115W, strain asf1, hits give low values",0.861 (active)
same,normalized growth,"locus YJL129C, strain trk1, hits give low values",0.703 (active)
same,normalized growth,"locus YJL134W, strain LCB3, hits give low values",0.927 (active)
same,normalized growth,"locus YJL154C, strain vps35, hits give low values",0.928
same,normalized growth,"locus YJL164C, strain tpk1, hits give low values",0.871 (active)
same,normalized growth,"locus YJL166W, strain qcr8, hits give low values",0.813 (active)
same,normalized growth,"locus YJL168C, strain set2, hits give low values",0.915 (active)
same,normalized growth,"locus YJL187C, strain SWE1 (second series), hits give low values",0.843 (active)
same,normalized growth,"locus YJR043C, strain POL32, hits give low values",0.867
same,normalized growth,"locus YJR066W, strain TOR1, hits give low values",0.738 (active)
same,normalized growth,"locus YJR075W, strain HOC1, hits give low values",0.79 (active)
